Pf apPOL block = Pf-apPOL inhibitors, biochemical, fluorescence. 210,000 compounds, 0.25% hits. Recombinant Pf-apPOL, molecular beacon fluorescence, 1.5 h. AID 1794808, 2022. Plasmodium falciparum apicoplast DNA polymerase (apPOL). inhibition, % at 10 µM
mHTT CaM bind = mutant huntingtin-calmodulin interaction inhibitors – biochemical, AlphaScreen, primary screen | P42858 | AlphaScreen His-mHTT/GST-CaM binding, luminescence | inhibition, % at 15 µM | 190,000 compounds, 3.6% hits | AID 1671202, 2021
A number is an active result; – = inactive; · = not tested or not shown; ! = not confirmed by another sample. Only a selection was taken, and hits are over-represented in it overall. Rule as the data show it: active = inhibition above about 50%; inactive = the rest.

SMILES | Pf apPOL block | mHTT CaM bind
COc1ccc(N2CCC(CNS(=O)(=O)c3cccc(C(F)(F)F)c3)C2)cc1 (stereo not given) | – | 73
O=C(O)/C=C/c1cccc(N=Cc2ccc(N3CCOCC3)cc2)c1 | – | –
COc1cc(NC(=O)N2CC3CCCN3c3ccccc32)cc(OC)c1OC (stereo not given) | – | 62.5
Cc1cc2c(cc1C)NC(CC(=O)Nc1ccc(N3CCOCC3)cc1)C(=O)N2 (stereo not given) | – | 57!
COc1cccc(C2C=C(c3cccc(Br)c3)Nc3nnnn32)c1OC (stereo not given) | – | 65
O=C1CCC[C@@H]2[C@@H](Cc3ccccc3)[C@@H](Nc3ccccc3)C[C@@H]3CCN1[C@@H]32 | – | 70
COc1cc(O)c(C(CCN2CCCC(C)C2)c2cc(OC)c(OC)c(OC)c2)c(OC)c1 (stereo not given) | – | –
O=C(CC(=O)c1ccccc1O)c1ccc(F)cc1 | – | –
Cc1nc(CNC(=O)C2CCCN2S(=O)(=O)c2cccc(C(F)(F)F)c2)cs1 (stereo not given) | – | –
Cn1c(=O)c(NCCCN2CCCc3ccccc32)nc2ccncc21 | – | 60
CC(C)c1cc(C2CCCN2C(=O)Nc2ccc(Cl)cc2)no1 (stereo not given) | – | –
Cc1cccc(C2=NN(c3ccc(Br)cc3)[C@@H](C(=O)N3CCOC3=O)[C@@H]2c2ccc([N+](=O)[O-])cc2)c1 | – | 50
COc1ccccc1NC(=O)C1=C(C)Nc2nc3ccccc3n2C1c1cccnc1 (stereo not given) | – | –
Nc1csc(C2CCOCC2)n1 | – | –
O=C(CC(c1ccccc1)c1ccccc1)N1CCN(c2cccc(Cl)c2)CC1 | – | 84
Cc1ccc(NC(=O)c2cccs2)c(C)c1 | – | –
CN(Cc1ccccc1)C(=O)c1cc2c(n1C)CCN(Cc1cccc(F)c1)C2 | – | 59
COc1ccc(/C=C2N=C(/C=C/c3ccc(C)cc3)OC\2=O)c(OC)c1OC | – | –
COc1cccc(C2Nc3ccccc3NC3=C2C(=O)CC(c2ccccc2)C3)c1OC (stereo not given) | – | –
COc1ccc(-n2c(=O)c3c4c(sc3n3cnnc23)CCCC4)cc1 | – | –
Cc1ccc(S(=O)(=O)Cc2nc(-c3ccccc3Cl)no2)cc1 | – | –
CCC(=O)N1CCC(c2ccn3ncc(C(=O)N4CCC(C)CC4)c3c2)CC1 | – | –
Cc1ccc(NC(=O)N2CCn3cccc3C2Cc2ccccc2)cc1F (stereo not given) | – | –
O=C1CC(c2ccccc2)CC2=C1C(c1ccc(Cl)cc1)Nc1ccccc1N2 (stereo not given) | – | –
Cc1[nH]nc2c1C(c1ccccc1OCc1ccccc1)CC(=O)N2 (stereo not given) | – | –
SMILES | Pf apPOL block | mHTT CaM bind
CS(=O)(=O)N1CCN(c2ccc([N+](=O)[O-])c(NCc3ccccc3)c2)CC1 | – | –
O=C(Cn1c(NCCO)nc2ccccc21)c1ccc2c(c1)OCO2 | – | –
COc1ccc(CC(=O)N2CCC(Nc3cccnc3)C2)cc1OC (stereo not given) | – | –
O=C1c2ccccc2C(=O)c2c1oc1c3c(ccc21)OCN(Cc1ccccc1)C3 | – | –
O=C(Nc1c2c(nn1-c1cccc(Cl)c1)CS(=O)C2)c1ccccc1F (stereo not given) | – | –
COc1ccc(OC)c(NC(=O)CCCOc2ccccc2C)c1 | – | –
COCCCNC(=O)C1CCCN(S(=O)(=O)N2CC(C)CC(C)C2)C1 (stereo not given) | – | –
COc1ccc(NC(=O)c2cccnc2)cc1 | – | –
Clc1cccc(C2CC(c3ccc(I)cc3)Nc3ncnn32)c1 (stereo not given) | – | 51
CCCn1c(N2CCC(C(=O)N3CCCCC3)CC2)nc2ccccc21 | – | –
CC1(C)C(C=C(Cl)Cl)C1C(=O)Nc1ccccc1[N+](=O)[O-] (stereo not given) | – | 56.0
COc1ccc(Cl)cc1C(=O)N1CCN(Cc2ccsc2)CC1 | – | –
CCC(CC)C(=O)N1CCC(COc2ccc(C(=O)N3CCOCC3)cc2)CC1 | – | –
O=C(NC1CCCCCC1)c1nnn2c1COC(c1ccc(F)cc1)C2 (stereo not given) | – | –
Cc1cc(O)c2c(c1)C(=O)c1cc(O)cc(O)c1C2=O | – | ·
CCOc1ccc(/C=C2\SC(=NS(=O)(=O)c3ccc(C)cc3)NC2=O)cc1 | – | 51
COc1ccccc1Cc1noc(C2CN(C(=O)C(C)(C)Oc3ccc(Cl)cc3)C2)n1 | – | 70.3
CCC[C@H]1[C@@H](OC(=O)NCc2ccc(C(F)(F)F)cc2)CC[C@@]23CCCN2C(=O)CCC[C@@H]13 | – | 78
CC1=C(/C=C/c2ccc(Cl)cc2Cl)C(=O)c2ccccc2C1=O | – | 67.8
COc1ccc(CC(=O)Nc2ccc3c(c2)Cc2ccccc2-3)cc1OC | – | –
C=C1CCN([C@@H](CC(C)C)C(=O)NCCCc2ccccc2)S(=O)(=O)c2ccccc21 | – | 64.6
COc1ccc(C)cc1NC(=O)N1CCn2cccc2C1Cc1ccccc1 (stereo not given) | – | –
c1cn(CCCNc2ncnc3nc[nH]c23)cn1 | – | –
COc1cccc(CCNC2CC(=O)N(c3ccc(NC(C)=O)cc3)C2=O)c1 (stereo not given) | – | –
O=C(CCN1CCCC1)Nc1cccc(Br)c1 | – | –
SMILES | Pf apPOL block | mHTT CaM bind
Cc1ccc(CCNC(=O)C2CCCN(S(=O)(=O)N3CCC(C)CC3)C2)cc1 (stereo not given) | – | –
Cc1sc2cc(C(=O)NC(C)c3cccnc3)[nH]c2c1CN1CCCCC1 (stereo not given) | – | –
COc1ccc(C=C2Oc3c(ccc4c3CN(Cc3ccccn3)CO4)C2=O)c(OC)c1 | – | 100.2
CCn1c(=O)c(NCc2ccc(OC(C)C)cc2)nc2ccncc21 | – | –
COc1cc(/C=C2\C(=O)N(c3ccc(C(=O)O)cc3)N=C2C(F)(F)F)ccc1OCC(C)C | – | 74.0
O=C1S/C(=C\c2ccc(O)c(O)c2)C(=O)N1c1ccc(Cl)cc1 | – | 88.0
CCCCNC(=O)c1c(Cl)nc(Cl)c([N+](=O)[O-])c1Cl | – | 94.0
COc1ccccc1CNc1ccc2cn[nH]c2c1 | – | –
CC1=C(C(=O)Nc2cc(Cl)ccc2Cl)C2(CCC(C)CC2)OC1=O (stereo not given) | – | –
Cc1cccc(CN2CCc3c(cc(C(=O)NCc4ccco4)n3C)C2)c1 | – | 57
CC(C)C1C(=O)N(Cc2cn(CCC3OCCCO3)nn2)CCS(=O)(=O)N1Cc1ccc(-c2ccncc2)cc1 (stereo not given) | – | –
CCOc1cc(/C=C(\C#N)c2nc3ccc(C)cc3[nH]2)cc(I)c1O | – | 80.0
CCCCc1cnc2c(c1SC(C)C)c(=O)n(C)c(=O)n2C | – | –
COc1cccc(C2C=C(c3ccc(Br)cc3)Nc3ncnn32)c1OC (stereo not given) | – | 66
Cc1occc1C(=O)N1CCN(c2ccccn2)CC1 | – | –
Cc1ccc(C)c(N2CCN(C(=O)c3c(C)sc4ccn(C)c(=O)c34)CC2)c1 | – | 91.5
Oc1ccc(-c2[nH]ncc2Oc2ccc(-c3ccccc3)cc2)c(O)c1 | – | 51
COc1ccccc1NC(=O)c1c(NC(=O)c2ccccc2Cl)sc2c1CCC2 | – | –
Nc1cc(C2CCN(C(=O)C3COc4ccccc4O3)CC2)no1 (stereo not given) | – | –
COc1cc(OC)cc(C(=O)N2CCN=C2SCc2ccccc2C)c1 | – | –
CCc1ccc(-n2c(CN3CCN(C(=O)NC(C)CC)CC3)nc3cccnc32)cc1 (stereo not given) | – | –
O=C(NCc1cccs1)c1ccc(S(=O)(=O)NCc2ccc3c(c2)OCO3)o1 | – | –

Bioassay records deposited in PubChem BioAssay by University of Kansas High Throughput Screening Laboratory.
